Data taken from article PMC5540273 (PLoS ONE, 2017).

test system: PIM1; conditions: concentration: 1 μM, replicates: in singlicate; n = 1
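Further: KINOMEscan kinase panel screen.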

Compound | %Inh [%]
CN1c2ccc(CNc3ccc(F)cc3)cc2-c2c(cnn2C)S1(=O)=O | 0
O=c1cc(N2CCOCC2)nc2n(Cc3cccc(C(F)(F)F)c3)ccn12 [GSK2297543] | 11
Fc1ccc(-c2nn3c(OCC(F)(F)F)cccc3c2-c2ccncc2)cc1 [GW514784] | 0
COc1cc2c(cc1OC[C@@H](O)CO)ncc1c3ccc(C#N)cc3[nH]c21 | 0
Nc1nc(-c2ccc3c(N)n[nH]c3c2)cc(N2CCCC2)n1 [GSK2227430] | 20
Cc1cccc(-c2nc(-c3ccc(S(C)(=O)=O)cc3)sc2-c2ccncc2)c1 | 13
NCC(NC(=O)c1cc(-c2cn[nH]c2)c(-c2ccnc3[nH]ccc23)s1)c1ccccc1.O=C(O)C(F)(F)F.O=C(O)C(F)(F)F (centres unmarked) [GSK1325775] | 39
O=C(Nc1cccc(-c2nn3ncccc3c2-c2ccnc(Nc3cccc(C(F)(F)F)c3)n2)c1)c1c(F)cccc1F [GSK299495] | 0
O=c1cc(N2CCOCC2)nc2n(Cc3cccc4ccccc34)ccn12 [GSK2333389] | 0
CSc1ccc(-c2cc3ncnc(SCC(=O)O)c3s2)cc1 | 0
CC(C)(CN)c1nc(-c2ccc(Cl)c(O)c2)c(-c2ccncc2)[nH]1.O=C(O)C(F)(F)F [SB-477794] | 0
O=C(NCCNc1ccnc(Nc2ccc(F)cc2)n1)c1cc2ccccc2s1 [GSK1379874] | 0
COc1cc2c(cc1OCCN1CCN(C)CC1)ncc1c3ccc(C#N)cc3[nH]c21 | 34
Cc1nnc(-c2ccc3occ(-c4ccc(C(C)O)cc4)c3c2)o1 (centres unmarked) | 24
COc1ccc(Nc2ncc(C#N)c(Nc3ccccc3C(N)=O)n2)cc1N1CCN(C)CC1.Cl [GSK1558669] | 97.4
O=C(NCCCN1CCOCC1)c1cccc(Nc2nccc(Nc3ccc(Oc4ccccc4)cc3)n2)c1 [GW663929] | 22
CC(=O)Nc1ccc(COc2ccc(Nc3ccnc4cc(-c5ccccn5)ccc34)cc2)cc1.Cl [GW440148] | 17
c1ccc(-c2n[nH]cc2-c2ccnc3ccccc23)nc1 [GW271431] | 8
COc1ccc(CNC(=O)NC2CCN(c3ccnc(Nc4ccc(OC)cc4)n3)C2)cc1 (centres unmarked) [GSK1379727] | 0
O=C(c1ccc(-c2cc(-c3c[nH]nc3-c3ccccn3)ccn2)cc1)N1CCOCC1 [GW812171] | 24
COc1cc(Nc2nccc(N3CCC(NC(=O)c4cccc(NC(C)=O)c4)C3)n2)cc(OC)c1OC (centres unmarked) [GSK1379754] | 0
CC(C)(C)n1cnc2c(N)ncnc21 [SKF-97359] | 0
Cc1c(Cn2c(C)nn3c(=O)cc(N4CCOC(C)C4)nc23)cccc1C(F)(F)F (centres unmarked) [GSK2344444] | 11

test system: PIM2; conditions: concentration: 1 μM, replicates: in singlicate; n = 1

Compound | %Inh [%]
COc1ccc(COc2cc(-n3cnc4ccccc43)sc2C(N)=O)cc1 [GSK1024304] | 0
Cc1nnc(-c2ccc3ncc(-c4ccc(S(C)=O)cc4)n3c2)o1 (centres unmarked) | 2
COc1ccc(S(=O)(=O)NC2CCN(c3cc(C)nc(Nc4cccc(C#N)c4)n3)CC2)cc1.O=C(O)C(F)(F)F [GSK1653539] | 0
COc1ccc(Nc2nccc(N3CCC(NC(=O)Nc4cccc(C(C)=O)c4)C3)n2)cc1 (centres unmarked) [GSK1379731] | 0
Cc1cccc(-c2nc(Nc3ccc4ncsc4c3)c3ccccc3n2)n1 [GW867588] | 0
C[C@@H](Oc1cc(-n2cnc3ccc(NC(=O)NC(C)(C)C)cc32)sc1C(N)=O)c1ccccc1Cl [GSK346294] | 0
c1ccc(-c2cc(-c3c[nH]nc3-c3ccccn3)ccn2)cc1 [GW576604] | 0
CCc1nc(-c2cccc(C)c2)c(-c2ccnc(NCc3ccccc3)c2)s1 | 0
COCCNC(=O)c1ccc(-c2cc(C(=O)NC3CC3)cc(F)c2C)cc1 [GW868318] | 3
N#Cc1ccc(-c2cc(-c3c[nH]nc3-c3ccccn3)ccn2)cc1 [GW693028] | 0
O=C(Nc1n[nH]c2cc(-c3cccc(F)c3)ccc12)C1CC1 [SB-735464] | 0
Cl.Oc1cccc(Nc2ccnc3cc(-c4ccncc4)ccc23)c1 [GW494601] | 0
Cn1cc(-c2ccc3c(c2)CCN3C(=O)Cc2ccccc2Cl)c2c(N)ncnc21 [GSK2608885] | 0
CN1c2ccc(CNc3ccc(F)cc3)cc2-c2c(cnn2C)S1(=O)=O | 14
O=c1cc(N2CCOCC2)nc2n(Cc3cccc(C(F)(F)F)c3)ccn12 [GSK2297543] | 0
Fc1ccc(-c2nn3c(OCC(F)(F)F)cccc3c2-c2ccncc2)cc1 [GW514784] | 0
COc1cc2c(cc1OC[C@@H](O)CO)ncc1c3ccc(C#N)cc3[nH]c21 | 81
Nc1nc(-c2ccc3c(N)n[nH]c3c2)cc(N2CCCC2)n1 [GSK2227430] | 0

Compound | %Inh [%]
Cc1cccc(-c2nc(-c3ccc(S(C)(=O)=O)cc3)sc2-c2ccncc2)c1 | 2
NCC(NC(=O)c1cc(-c2cn[nH]c2)c(-c2ccnc3[nH]ccc23)s1)c1ccccc1.O=C(O)C(F)(F)F.O=C(O)C(F)(F)F (centres unmarked) [GSK1325775] | 16
O=C(Nc1cccc(-c2nn3ncccc3c2-c2ccnc(Nc3cccc(C(F)(F)F)c3)n2)c1)c1c(F)cccc1F [GSK299495] | 0
O=c1cc(N2CCOCC2)nc2n(Cc3cccc4ccccc34)ccn12 [GSK2333389] | 0
CSc1ccc(-c2cc3ncnc(SCC(=O)O)c3s2)cc1 | 0
CC(C)(CN)c1nc(-c2ccc(Cl)c(O)c2)c(-c2ccncc2)[nH]1.O=C(O)C(F)(F)F [SB-477794] | 0
O=C(NCCNc1ccnc(Nc2ccc(F)cc2)n1)c1cc2ccccc2s1 [GSK1379874] | 0
COc1cc2c(cc1OCCN1CCN(C)CC1)ncc1c3ccc(C#N)cc3[nH]c21 | 90.9
Cc1nnc(-c2ccc3occ(-c4ccc(C(C)O)cc4)c3c2)o1 (centres unmarked) | 80
COc1ccc(Nc2ncc(C#N)c(Nc3ccccc3C(N)=O)n2)cc1N1CCN(C)CC1.Cl [GSK1558669] | 0
O=C(NCCCN1CCOCC1)c1cccc(Nc2nccc(Nc3ccc(Oc4ccccc4)cc3)n2)c1 [GW663929] | 0
CC(=O)Nc1ccc(COc2ccc(Nc3ccnc4cc(-c5ccccn5)ccc34)cc2)cc1.Cl [GW440148] | 0
c1ccc(-c2n[nH]cc2-c2ccnc3ccccc23)nc1 [GW271431] | 0
COc1ccc(CNC(=O)NC2CCN(c3ccnc(Nc4ccc(OC)cc4)n3)C2)cc1 (centres unmarked) [GSK1379727] | 0
O=C(c1ccc(-c2cc(-c3c[nH]nc3-c3ccccn3)ccn2)cc1)N1CCOCC1 [GW812171] | 0
COc1cc(Nc2nccc(N3CCC(NC(=O)c4cccc(NC(C)=O)c4)C3)n2)cc(OC)c1OC (centres unmarked) [GSK1379754] | 0
CC(C)(C)n1cnc2c(N)ncnc21 [SKF-97359] | 0
Cc1c(Cn2c(C)nn3c(=O)cc(N4CCOC(C)C4)nc23)cccc1C(F)(F)F (centres unmarked) [GSK2344444] | 0
